Measurements taken from PubChem BioAssay (NCI).
About 83,000 compounds went through this panel and 20% of them were active in at least one assay; those are over-represented in the sample as a whole.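 Growth was measured after 48 h exposure to one concentration of compound in 96-well plates. Values under 10 count as active.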 Calls of active or inactive are those of the source.

Tests used:
Assay in all cases: NCI-60 one-dose screen, 48 h (100 = growth as untreated, 0 = no growth, -100 = all killed)
Conditions in all cases: 10 µM unless noted
NCI-H23 lung = system: NCI-H23 lung
NCI-H226 lung = system: NCI-H226 lung
NCI-H322M lung = system: NCI-H322M lung
HOP-62 NSCLC = system: HOP-62 NSCLC
NCI-H460 lung = system: NCI-H460 lung
NCI-H522 lung = system: NCI-H522 lung
A549/ATCC NSCLC = system: A549/ATCC NSCLC
786-0 renal = system: 786-0 renal
COLO 205 colon = system: COLO 205 colon
DU-145 prostate = system: DU-145 prostate
K-562 leukemia = system: K-562 leukemia
MALME-3M melanoma = system: MALME-3M melanoma
MDA-MB-231 breast = system: MDA-MB-231 breast
RXF 393 renal = system: RXF 393 renal
SF-268 CNS = system: SF-268 CNS
SF-295 CNS = system: SF-295 CNS
SF-539 CNS = system: SF-539 CNS
UACC-257 melanoma = system: UACC-257 melanoma
M14 melanoma = system: M14 melanoma

Measured: growth

CC(=O)OC[C@H]1O[C@@H](n2c(=O)cc(N)[nH]c2=O)C(OC(C)=O)[C@@H]1OC(C)=O (some centres not stated)
inactive: NCI-H23 lung 98.5% | NCI-H226 lung 90.6% | NCI-H322M lung 105% | HOP-62 NSCLC 95% | NCI-H460 lung 107% | NCI-H522 lung 100% | A549/ATCC NSCLC 97.7% | 786-0 renal 102% | COLO 205 colon 115% | DU-145 prostate 108% | K-562 leukemia 108% | MALME-3M melanoma 98.4% | MDA-MB-231 breast 107% | RXF 393 renal 104% | SF-268 CNS 97.9% | SF-295 CNS 94.2% | SF-539 CNS 98% | UACC-257 melanoma 98% | M14 melanoma 91.3%

COc1ccc([C@H]2c3[nH]c4ccccc4c3C[C@H]3C(=O)N(CCCCCCC(=O)NO)CC(=O)N23)cc1
inactive: NCI-H23 lung 34.6% | NCI-H226 lung 76.9% | NCI-H322M lung 53.2% | HOP-62 NSCLC 42.9% | NCI-H460 lung 47% | A549/ATCC NSCLC 60% | 786-0 renal 83.6% | COLO 205 colon 22.9% | DU-145 prostate 24.2% | MDA-MB-231 breast 45.3% | RXF 393 renal 22.2% | SF-268 CNS 69.7% | SF-295 CNS 34.8% | SF-539 CNS 38.1% | UACC-257 melanoma 27.7% | M14 melanoma 22.4%
active: NCI-H522 lung 4.51% | K-562 leukemia 6.77% | MALME-3M melanoma -4%

COc1ccc(Oc2nc(Nc3ccc(N4CCOCC4)cc3)ncc2NC(=O)Nc2cccc(OC)c2)cc1
inactive: NCI-H23 lung 72.2% | NCI-H226 lung 42.1% | NCI-H322M lung 53.3% | HOP-62 NSCLC 64.7% | NCI-H460 lung 41.5% | NCI-H522 lung 23.7% | A549/ATCC NSCLC 41.7% | 786-0 renal 80.7% | COLO 205 colon 17.8% | DU-145 prostate 47.5% | K-562 leukemia 57% | MALME-3M melanoma 69.7% | MDA-MB-231 breast 28.8% | RXF 393 renal 39.4% | SF-268 CNS 74.4% | SF-295 CNS 81.1% | SF-539 CNS 28.3% | UACC-257 melanoma 91.5% | M14 melanoma 71.9%

CC1CCCN(CCCCOc2ccc(-c3ccc(C#N)cc3)cc2)C1 (configuration not stated)
inactive: NCI-H23 lung 82.6% | NCI-H226 lung 93.4% | NCI-H322M lung 99.9% | HOP-62 NSCLC 97.7% | NCI-H460 lung 99.1% | NCI-H522 lung 59.6% | A549/ATCC NSCLC 60.2% | 786-0 renal 90.1% | COLO 205 colon 75.1% | DU-145 prostate 101% | K-562 leukemia 62% | MALME-3M melanoma 120% | MDA-MB-231 breast 84.6% | RXF 393 renal 94.6% | SF-268 CNS 92.5% | SF-295 CNS 94.6% | SF-539 CNS 98.4% | UACC-257 melanoma 66.6% | M14 melanoma 83.2%

NC(=O)N/N=C\c1ccc([N+](=O)[O-])o1
inactive: NCI-H23 lung 99.6% | NCI-H226 lung 101% | NCI-H322M lung 117% | HOP-62 NSCLC 96.7% | NCI-H460 lung 105% | NCI-H522 lung 95.8% | A549/ATCC NSCLC 97.1% | 786-0 renal 107% | COLO 205 colon 117% | DU-145 prostate 105% | K-562 leukemia 101% | MALME-3M melanoma 73% | MDA-MB-231 breast 122% | RXF 393 renal 123% | SF-268 CNS 102% | SF-295 CNS 97.7% | SF-539 CNS 102% | UACC-257 melanoma 91.9% | M14 melanoma 112%

O=C(N/N=C/c1ccccc1O)c1ccncc1
active: NCI-H522 lung -20%
inactive: NCI-H23 lung 70.9% | NCI-H226 lung 70.1% | NCI-H322M lung 51.2% | HOP-62 NSCLC 43% | NCI-H460 lung 25.7% | A549/ATCC NSCLC 53.6% | 786-0 renal 51.1% | COLO 205 colon 27.4% | DU-145 prostate 58.3% | K-562 leukemia 64.9% | MALME-3M melanoma 73.6% | MDA-MB-231 breast 62.8% | RXF 393 renal 80.7% | SF-268 CNS 48.3% | SF-295 CNS 54% | SF-539 CNS 70.8% | UACC-257 melanoma 60.7% | M14 melanoma 50.7%

CCN(CC)c1ccc2c(cc1=O)[C@@H](NC(C)=O)CCc1cc(OC)c(OC)c(OC)c1-2
inactive: NCI-H23 lung 49.5% | NCI-H226 lung 51% | NCI-H322M lung 30.9% | HOP-62 NSCLC 30.9% | A549/ATCC NSCLC 13.2% | 786-0 renal 15.6% | MALME-3M melanoma 99% | MDA-MB-231 breast 15.1% | RXF 393 renal 58.8% | SF-268 CNS 24.4% | SF-295 CNS 11.3% | UACC-257 melanoma 63.1%
active: NCI-H460 lung 3.44% | NCI-H522 lung -38.8% | COLO 205 colon -62.8% | DU-145 prostate -10.2% | K-562 leukemia 0.286% | SF-539 CNS -3.76% | M14 melanoma -0.777%

O=c1oc2ccccc2cc1-c1cc(-c2ccc(-c3cc(-c4cc5ccccc5oc4=O)nc(-c4cc5ccccc5oc4=O)c3)cc2)cc(-c2cc3ccccc3oc2=O)n1
inactive: NCI-H23 lung 98.5% | NCI-H226 lung 97.8% | NCI-H322M lung 108% | HOP-62 NSCLC 93.3% | NCI-H460 lung 106% | NCI-H522 lung 97% | A549/ATCC NSCLC 101% | 786-0 renal 107% | COLO 205 colon 103% | DU-145 prostate 107% | K-562 leukemia 94.8% | MALME-3M melanoma 98.3% | MDA-MB-231 breast 94.4% | RXF 393 renal 118% | SF-268 CNS 104% | SF-295 CNS 111% | SF-539 CNS 93.2% | UACC-257 melanoma 103% | M14 melanoma 103%
